According to PubChem BioAssay AID1159580 (chemical genetic matrix, 2015):
“And” between values parts separate entries of the source, which are not always exact repeats. Equal values may be shown once. In all, about 5,500 compounds went through this assay and about 2,000 (36%) were called active. Not shown: some 18% with an inconclusive outcome. No stated cut-off is given here; in the data, active means normalized growth mostly below about 0.91 (no sharp cut-off); inconclusive means no clear call, values can overlap the other calls; inactive means mostly above about 0.92. This is one part of the list.

Test: chemical genetic growth profiling, strain panel (AID 1159580);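 further: tested at 20 µM; growth read once vehicle control cultures reached saturation at 30 °C; 1 = growth at the plate median or of vehicle wells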
Conditions: S. cerevisiae deletion strains, growth OD

Measured: normalized growth

COc1cc(O)ccc1C(C)=O
inactive: locus YAL013W, strain DEP1, stronger effect = lower value 0.99 | locus YAL021C, strain ccr4, stronger effect = lower value 1.02 | locus YAL026C, strain drs2, stronger effect = lower value 1.02 | locus YAL030W, strain snc1, stronger effect = lower value 1.01 | locus YBL061C, strain skt5, stronger effect = lower value 1.02 | locus YBR009C, strain hhf1, stronger effect = lower value 1.02 | locus YBR021W, strain FUR4, stronger effect = lower value 1.05 | locus YBR023C, strain chs3, stronger effect = lower value 1.04 | locus YBR171W, strain sec66, stronger effect = lower value 1.01 | locus YBR229C, strain ROT2, stronger effect = lower value 0.958 | locus YBR231C, strain swc5, stronger effect = lower value 1 | locus YBR279W, strain paf1, stronger effect = lower value 1 | locus YCL011C, strain gbp2, stronger effect = lower value 1.03 | locus YCL016C, strain dcc1, stronger effect = lower value 1.03 | locus YCL029C, strain bik1, stronger effect = lower value 0.973 | locus YCL061C, strain MRC1, stronger effect = lower value 1.02 | locus YCL069W, strain vba3, stronger effect = lower value 1.01 | locus YCR088W, strain abp1, stronger effect = lower value 1.02 | locus YDL005C, strain med2, stronger effect = lower value 1.01 | locus YDL035C, strain GPR1, stronger effect = lower value 0.979 | locus YDL040C, strain nat1, stronger effect = lower value 1.01 | locus YDL074C, strain BRE1, stronger effect = lower value 1.03 | locus YDL101C, strain DUN1, stronger effect = lower value 0.974 | locus YDL134C, strain PPH21, stronger effect = lower value 0.977 | locus YDL185W, strain tfp1, stronger effect = lower value 0.97 | locus YDL192W, strain arf1, stronger effect = lower value 0.992 | locus YDR001C, strain nth1, stronger effect = lower value 1.02 | locus YDR069C, strain doa4, stronger effect = lower value 1.02 | locus YDR101C, strain arx1, stronger effect = lower value 1.03 | locus YDR137W, strain rgp1, stronger effect = lower value 1.05 | locus YDR150W, strain NUM1, stronger effect = lower value 0.981 | locus YDR159W, strain sac3, stronger effect = lower value 1.03 | locus YDR162C, strain NBP2, stronger effect = lower value 0.939 | locus YDR195W, strain ref2 1 | locus YDR297W, strain sur2, stronger effect = lower value 1.02 | locus YDR318W, strain mcm21, stronger effect = lower value 0.965 | locus YDR334W, strain swr1, stronger effect = lower value 1.02 | locus YDR335W, strain msn5, stronger effect = lower value 1.01 | locus YDR388W, stronger effect = lower value 0.949 | locus YDR392W, strain spt3, stronger effect = lower value 0.95 | locus YDR502C, strain sam2, stronger effect = lower value 1.02 | locus YEL003W, strain gim4, stronger effect = lower value 1.01 | locus YEL037C, strain rad23, stronger effect = lower value 1.02 | locus YEL061C, strain CIN8 (second series), stronger effect = lower value 1.02 | locus YEL061C, strain CIN8, stronger effect = lower value 0.982 | locus YER015W, strain faa2, stronger effect = lower value 1.03 | locus YER016W, strain bim1, stronger effect = lower value 1.02 | locus YER110C, stronger effect = lower value 0.979 | locus YER111C, strain swi4, stronger effect = lower value 1.02 | locus YER155C, strain BEM2 (second series), stronger effect = lower value 1.02 | locus YER155C, strain BEM2, stronger effect = lower value 0.989 | locus YER167W, strain BCK2, stronger effect = lower value 0.979 | locus YFR010W, strain ubp6, stronger effect = lower value 1.02 | locus YGL078C, strain dbp3, stronger effect = lower value 0.989 | locus YGL086W, strain mad1, stronger effect = lower value 1.02 | locus YGL167C, strain pmr1, stronger effect = lower value 1.02 | locus YGL173C, strain kem1, stronger effect = lower value 1.03 | locus YGL227W, strain vid30, stronger effect = lower value 1.02 | locus YGL240W, strain doc1, stronger effect = lower value 1.01 | locus YGL248W, strain PDE1, stronger effect = lower value 0.952 | locus YGL253W, strain hxk2, stronger effect = lower value 1.02 | locus YGR078C, strain PAC10, stronger effect = lower value 0.952 | locus YGR135W, strain pre9, stronger effect = lower value 0.962 | locus YGR229C, strain SMI1, stronger effect = lower value 1 | locus YGR252W, strain gcn5, stronger effect = lower value 0.961 | locus YHR013C, strain ard1, stronger effect = lower value 1.03 | locus YHR027C, strain rpn1, stronger effect = lower value 1.02 | locus YHR030C, strain SLT2, stronger effect = lower value 0.998 and 1.02 | locus YHR079C, strain IRE1 (second series), stronger effect = lower value 0.99 | locus YHR079C, strain IRE1, stronger effect = lower value 1.01 | locus YHR094C, strain hxt1, stronger effect = lower value 0.973 | locus YHR129C, strain ARP1, stronger effect = lower value 0.987 | locus YHR142W, strain chs7, stronger effect = lower value 1.04 | locus YHR200W, strain rpn10, stronger effect = lower value 0.982 | locus YIL066C, strain RNR3, stronger effect = lower value 0.985 | locus YIL073C, strain SPO22, stronger effect = lower value 0.955 | locus YIL125W, strain kgd1, stronger effect = lower value 0.981 | locus YIR030C, strain dcg1, stronger effect = lower value 0.987 | locus YJL092W, strain hpr5, stronger effect = lower value 1.02 | locus YJL095W, strain BCK1 (second series), stronger effect = lower value 1.02 | locus YJL095W, strain BCK1, stronger effect = lower value 0.942 and 1.02 | locus YJL115W, strain asf1, stronger effect = lower value 1.02 | locus YJL129C, strain trk1, stronger effect = lower value 1.04 | locus YJL134W, strain LCB3, stronger effect = lower value 0.989 | locus YJL154C, strain vps35, stronger effect = lower value 1.02 | locus YJL164C, strain tpk1, stronger effect = lower value 1.03 | locus YJL166W, strain qcr8, stronger effect = lower value 1.01 | locus YJL168C, strain set2, stronger effect = lower value 1.01 | locus YJL187C, strain SWE1 (second series), stronger effect = lower value 0.974 | locus YJL187C, strain SWE1, stronger effect = lower value 1.01
